Assay outcomes: PubChem BioAssay, The Scripps Research Institute Molecular Screening Center
The list is not random: actives were taken first. Their share in the collection is about 3.5%.
MITF inh: MITF inhibitors, primary screen, biochemical, AlphaScreen, human | Microphthalmia-associated transcription factor (Homo sapiens), O75030 | AlphaScreen MITF homodimerization, bead proximity signal | inhibition, % at 2.6 µM | 650,000 compounds, 0.91% hits; in the data active means inhibition above about 50%;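 further: 0% = vehicle wells with protein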
TEAD-YAP inh: TEAD-YAP interaction inhibition, primary screen, TEAD-YAP interaction inhibitor project, luminescence, HEK-TIYL cells; 640,000 compounds, 1.4% hits; inhibition, % at 9.12 µM; TEAD-Gal4/YAP UAS-luciferase luminescence; in the data active means inhibition above about 32%;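 further: 0% = median of test compound wells and 100% = reference inhibitor wells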
FBW7 activator: FBW7 E3 ligase activators, primary screen, biochemical, AlphaScreen, human; normalized activity (activation), % at 26.1 µM; F-box/WD repeat-containing protein 7 (Homo sapiens), Q969H0; 650,000 compounds, 0.13% hits; AlphaScreen FBW7–phospho-cyclin E peptide binding, activator screen; AID 1259310, 2017; in the data active means normalized activity above about 1.9%;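 further: purified mutant Fbw7 with reduced substrate affinity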
GPR151 activ: activators of human GPR151, primary screen, cell-based, PathHunter beta-arrestin, luminescence | G-protein coupled receptor 151 (Homo sapiens), Q8TDV0 | PathHunter beta-arrestin GPR151 cells | activation, % at 11.2 µM | 650,000 compounds, 1% hits; in the data active means activation above about 4.9%;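 further: 0% = median of compound wells and 100% = cells with positive control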
Target sequence (Q8TDV0 whole entry, looked up): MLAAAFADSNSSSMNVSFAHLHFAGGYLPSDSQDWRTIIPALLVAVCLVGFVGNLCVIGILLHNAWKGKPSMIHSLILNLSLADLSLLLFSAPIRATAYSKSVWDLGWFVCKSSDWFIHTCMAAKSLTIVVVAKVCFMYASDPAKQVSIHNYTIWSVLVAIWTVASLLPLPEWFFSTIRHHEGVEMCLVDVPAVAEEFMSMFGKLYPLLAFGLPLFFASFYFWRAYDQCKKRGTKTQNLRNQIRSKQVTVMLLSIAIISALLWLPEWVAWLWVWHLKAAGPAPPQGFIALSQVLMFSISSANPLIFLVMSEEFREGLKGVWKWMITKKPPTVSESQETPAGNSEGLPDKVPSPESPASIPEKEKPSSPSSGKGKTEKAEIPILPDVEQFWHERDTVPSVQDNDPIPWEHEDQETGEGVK
MITF inh conf: MITF inhibitors, retest of hits, confirmation, biochemical, AlphaScreen, triplicate. shares compounds with MITF inh. AlphaScreen MITF homodimerization, biotin/His-MITF beads. inhibition, % at 2.6 µM. 4,700 compounds, 16% hits;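 active means inhibition above a cutoff derived from the DMSO control wells, cut at about 28% in these data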;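 further: 0% = MITF dimer wells with DMSO only; inhibitors lower the bead chemiluminescence by keeping MITF from dimerizing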
AlphaScreen DR: AlphaScreen optical interference compounds, dose response, counter-screen, biochemical, HTS; shares compounds with MITF inh; AlphaScreen optical interference counterscreen, cell-free; IC50, µM; 480 compounds, 6% hits; call rule not given here
AS interf ctr: AlphaScreen optical interference compounds, counter-screen for MITF inhibitor project, biochemical, triplicate. AID 1259376, 2018. shares compounds with MITF inh. inhibition, % at 2.6 µM. LysRS AlphaScreen counterscreen, signal interference. 4,700 compounds, 7.6% hits;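 active means inhibition above a cutoff derived from the DMSO control wells, cut at about 30% in these data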
Active calls of the source: *; · = no result given.

SMILES	MITF inh	TEAD-YAP inh	FBW7 activator	GPR151 activ	MITF inh conf	AS interf ctr	others
O=C(CCCn1c(=S)[nH]c2ccccc2c1=O)N1CCOCC1	114*	1	0	1	1	0
CN(NC(=O)CN1CCOCC1)c1ccccc1	51*	-5	0	-1	1	10
Cc1cc(C(=O)O)ccc1-c1ccc(/C=C2/NC(=O)NC2=O)o1	67*	12	0	1	68*	20	AlphaScreen DR=>6.5
O=C(N/N=C/c1c[nH]c2ccccc12)c1cc(-c2ccncc2)nc2ccccc12	6	35*	0	-2	·	·
Nc1cc(Br)cnc1N	78*	-18	0	0	80*	9	AlphaScreen DR=>8.6
O=C(NCCN1CCN(c2cccc(Cl)c2)CC1)Nc1ccccc1	-11	2	0	0	·	·
O=C(CNCc1ccc(F)cc1)Nc1ccc(C(=O)N2CCCCC2)cc1	69*	6	0	-1	9	17
O=C(OCc1ccccc1)c1ccc(NS(=O)(=O)c2cccs2)cc1O	3	5	0	-1	·	·
Cc1ncc(CO)c(/C=N/NC(=O)c2ccccc2F)c1O	32	-33	-2	0	·	·
CCCS(=O)(=O)N1CCN(Cc2ccc(CC)cc2)CC1	51*	14	0	1	2	8
CC(C)COc1ccc2c(c1)Sc1ccccc1N2CCN(C)C	54*	3	0	1	21	20
CO[C@H]1/C=C/O[C@@]2(C)Oc3c(C)c(O)c4c(O)c(c(/C=N\N5CCN(C)CC5)c(O)c4c3C2=O)NC(=O)/C(C)=C\C=C\C(C)[C@H](O)[C@@H](C)[C@@H](O)[C@@H](C)[C@@H](OC(C)=O)[C@@H]1C (some centres undefined)	-14	2	0	-1	·	·
Cc1c(CN2CCN(C3CCN(C(C)C)CC3)C(CCO)C2)cnn1C (centres undefined)	84*	0	0	0	-3	-9
CNc1nc2c(c(=O)n(C)c(=O)n2C)n1Cc1cccc2ccccc12	-6	26	0	0	·	·
Cc1cc(C(=O)COc2cccnc2[N+](=O)[O-])c(C)n1C	16	5	0	0	·	·
COc1ccc(OC)c(CN2CCN(Cc3ccc(Br)cc3)CC2)c1	77*	-3	0	-1	0	-1
Cc1ccc(OCCOCCN2CCN(C)CC2)cc1	60*	-3	0	0	8	9
O=C(N/N=C/c1cccc2cccnc12)c1ccccc1	57*	-14	-2	-1	78*	100*
CCN(CC)CCCNCc1ccc(Cl)cc1	51*	-9	0	0	-5	0
O=C1CS(=O)(=O)C(c2ccccc2)N1c1ccccc1 (centres undefined)	72*	-2	0	3	-2	-1
CCOC(=O)CCNC(C)C1COc2ccccc2O1 (centres undefined)	51*	4	0	1	11	13
CCCCCC(O)(CCCCC)C(=O)NN1CCCCC1	72*	-1	0	1	-3	-1
O=C(Nc1cc(C(F)(F)F)ccc1Cl)C1C2CC3OC(=O)C1C3C2 (centres undefined)	4	-1	0	-2	·	·
COc1ccc(N2C(=O)NC3CC2(C)Oc2ccc([N+](=O)[O-])cc23)cc1 (centres undefined)	4	3	0	-1	·	·
CCCCn1c(=O)[nH]c(=O)c2c1nc(-c1ccc([N+](=O)[O-])o1)n2C	79*	15	0	0	66*	5	AlphaScreen DR=>7
N#Cc1ccc(-c2ccc(F)cc2)nc1SCC(=O)NC1CC1	52*	5	0	1	-3	3
CC1(C2CCN(C(=O)C#Cc3ccccc3)CC2)NC(=O)N(Cc2ccc(F)cc2)C1=O (centres undefined)	4	-4	0	0	·	·
CCCCCCc1cnc(-c2ccc(Br)cc2)nc1	8	-8	0	-2	·	·
Cc1nc(NCC(C)C)c2c3c(sc2n1)CCCC3	52*	5	0	1	12	17
CCOc1cc(Br)cc(/C=N/NC(=O)COc2cccc(C)c2)c1O	2	4	0	-1	·	·
